{"source": "PubChem BioAssay AID686978", "about": "(National Center for Advancing Translational Sciences (NCATS), 2013)", "note": "Among all 420,000 compounds or so, about 64,000 (15%) were called active. Not shown: some 27% with an inconclusive outcome. These entries were drawn from the full list. Unmarked numbers belong to inactive results. Calls follow the shape of the dose curve; as a rule, active = well fitted inhibition curve with a large enough effect; inconclusive = small, poorly fitted or top-dose-only effect; inactive = flat fitted curve, though single readings scatter. % is scaled to controls: 0 for no effect and ±100 for the full control effect; potency is read from the fitted curve at half-maximal effect.", "data": [{"test": "qHTS for Inhibitors of human tyrosyl-DNA phosphodiesterase 1 (TDP1): qHTS in cells in absence of CPT; also: nearly all actives have a fitted effect of over 55% in size", "conditions": "DT40 Tdp1-/- hTDP1 cells, no CPT, ATP luminescence, 48 h; activity change, negative = growth inhibition: at 46.2 µM (top of the series)", "outline": "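Growth kinetics read by CellTiter-Glo luminescence after ≥48 hr at 37 °C. Cells: DT40 Tdp1-/- stably carrying human TDP1, 400 per well, compound exposure in the absence of CPT (DMSO vehicle).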", "units": {"activity change, negative = growth inhibition": "%"}, "values": [{"molecule": "O=C1NCC(Nc2ccccc2)C(=O)N1", "note": "(stereo not given)", "activity change, negative = growth inhibition": 12.2}, {"molecule": "N#C/C(C(=O)N1CCOCC1)=C1/SC(Cc2ccc(F)cc2)C(=O)N1c1ccccc1", "note": "(stereo not given)", "activity change, negative = growth inhibition": 5.03}, {"molecule": "Cc1ccc(CN2CCC(CNC(=O)c3cnn(-c4ccccc4Cl)c3C3CCN(C(=O)OC(C)(C)C)CC3)CC2)cc1", "Potency": "4.61 µM (active)"}, {"molecule": "CCOCCCn1c(SCC(=O)Nc2ccc(CC)cc2)nc2ccccc2c1=O", "Potency": "13 µM (active)"}, {"molecule": "O=C(CCNC(=O)c1ccc(Br)cc1)NCC(c1ccco1)N1CCCCC1", "note": "(stereo not given)", "activity change, negative = growth inhibition": -18.3}, {"molecule": "Cc1cc(Cl)c(S(=O)(=O)N(C)C)cc1OCC(N)=O", "activity change, negative = growth inhibition": -0.809}, {"molecule": "CC1=C(C(=O)Nc2ccccc2)C(c2ccc(C)cc2)n2nc(SCc3ccccc3C)nc2N1", "note": "(stereo not given)", "activity change, negative = growth inhibition": -22.3}, {"molecule": "Cc1cccc(C(=O)NNC(=O)CSc2nnc(C(C)C)n2C)c1", "activity change, negative = growth inhibition": 0.652}, {"molecule": "O=C(Nc1ccc(-c2ccc3nncn3n2)cc1)C1CCCCC1", "Potency": "16.4 µM (active)"}, {"molecule": "O=C(O)C1C2C=CC(O2)C1C(=O)Nc1ccccn1", "note": "(stereo not given)", "activity change, negative = growth inhibition": -28.6}, {"molecule": "Cc1cc(C(C)(C)C)cc(C)c1N", "activity change, negative = growth inhibition": -23.6}, {"molecule": "COCCN(C(=O)C(C)N1C(=O)c2ccccc2C1=O)c1c(N)n(CC(C)C)c(=O)[nH]c1=O", "note": "(stereo not given)", "activity change, negative = growth inhibition": 2.24}, {"molecule": "Cc1ccc(C(=O)CSc2nc3ccccc3c(=O)n2N)o1", "activity change, negative = growth inhibition": -39.8}, {"molecule": "Cc1ccc(NS(=O)(=O)c2ccc(C)c(NC(=O)COc3ccc4ccccc4c3)c2)c(C)c1", "Potency": "16.4 µM (active)"}, {"molecule": "O=C(O[C@@H]1[C@H](Cc2ccccc2)NS(=O)(=O)[C@H]2C[C@@H]3C=C[C@]12O3)c1ccccc1Br", "Potency": "16.4 µM (active)"}, {"molecule": "O=C(NC(=O)c1ccccc1N1CCCCC1)Nc1ccc(Br)cc1", "activity change, negative = growth inhibition": -2.29}, {"molecule": "COc1cc(NS(=O)(=O)c2ccc3c(c2)OCC(C(=O)N2CCCC2)O3)cc(OC)c1", "note": "(stereo not given)", "Potency": "20.6 µM (active)"}, {"molecule": "COc1ccc(Cn2ccnc2SCC(=O)Nc2ccc3c(c2)OCO3)cc1", "activity change, negative = growth inhibition": -18.2}, {"molecule": "O=C(COc1ccccc1)N1CCc2ccccc2C1", "activity change, negative = growth inhibition": -23}, {"molecule": "CCc1nc2ccc(C(=O)N(C)CCN(C)C)cn2c1N(CC)CCOC", "activity change, negative = growth inhibition": -1.11}, {"molecule": "CCOC(=O)CNc1nc(Cl)nc(Nc2ccccc2)n1", "activity change, negative = growth inhibition": 3.63}, {"molecule": "CC(C)C(=O)Nc1nnc(SCC(=O)N2C(C)CCCC2C)s1", "note": "(stereo not given)", "activity change, negative = growth inhibition": -20.3}, {"molecule": "CCOc1ccc(Cn2c(SCCCCC#N)nc3c2c(=O)n(C)c(=O)n3C)cc1OCC", "activity change, negative = growth inhibition": -13.1}, {"molecule": "Cc1occc1C(=O)NNC(=S)NCC(C)C", "activity change, negative = growth inhibition": -1.82}, {"molecule": "CC(C)Sc1nc(N)nc2c1ncn2C1OC(CO)C(O)C1O", "note": "(stereo not given)", "activity change, negative = growth inhibition": -19.1}, {"molecule": "Nc1nc(SCC(=O)NN(c2ccccc2)c2ccccc2)n[nH]1", "activity change, negative = growth inhibition": -12.2}, {"molecule": "COc1ccccc1CCC(=O)OCC(=O)N1CCN(S(=O)(=O)c2ccc(C)cc2C)CC1", "Potency": "23.1 µM (active)"}, {"molecule": "CC1CC(C)CN(C(=O)CSc2nnc(CSc3ncccn3)n2C)C1", "note": "(stereo not given)", "activity change, negative = growth inhibition": -7.34}, {"molecule": "CCCCOC(=O)Nc1nccs1", "activity change, negative = growth inhibition": -5.44}, {"molecule": "C=CCOc1cccc(C2C(C(=O)c3ccc(C)o3)=C(O)C(=O)N2CCCn2ccnc2)c1", "note": "(stereo not given)", "activity change, negative = growth inhibition": 15.9}, {"molecule": "OCC1(CO)CC2(C1)CC(CO)(CO)C2", "activity change, negative = growth inhibition": 1.95}, {"molecule": "Cc1ccc(SCCC(=O)Nc2cc(C)on2)cc1", "activity change, negative = growth inhibition": 1.17}, {"molecule": "Cc1cccc(NC(=O)c2ccccc2NC(=O)C(C)(C)C)n1", "activity change, negative = growth inhibition": -13.1}, {"molecule": "O=C(C1CCC1)N1CCN(c2ccccc2)CC1", "activity change, negative = growth inhibition": -3.02}, {"molecule": "O=C(Nc1ccc(OCCO)cc1)c1csc([C@H]2C[C@H](O)[C@@H](CO)O2)n1", "activity change, negative = growth inhibition": -6.08}, {"molecule": "COc1ccc(NC(=O)CN(C)C(=O)c2cccc(S(=O)(=O)N3CCN(c4ccccc4)CC3)c2)cc1", "Potency": "20.6 µM (active)"}, {"molecule": "CSc1nccc(NC(=O)c2ccc(C(C)(C)C)cc2)n1", "Potency": "7.31 µM (active)"}, {"molecule": "CCc1cccc(NC(=O)CCC(=O)O)c1", "activity change, negative = growth inhibition": -3.95}, {"molecule": "O=C(Oc1cccc(NC2=NS(=O)(=O)c3ccccc32)c1)c1ccncc1", "activity change, negative = growth inhibition": -0.45}, {"molecule": "COc1ccc(N2CCN(CCNC(=O)c3nnc(Cc4c(F)cccc4Cl)o3)CC2)cc1", "activity change, negative = growth inhibition": -19.9}, {"molecule": "COc1ccc(/C=C/C(=O)OCC(=O)N2CCN(S(=O)(=O)c3ccc(C)cc3C)CC2)cc1OC", "Potency": "20.6 µM (active)"}, {"molecule": "O=c1[nH]c2ccccc2s1", "activity change, negative = growth inhibition": -20.8}, {"molecule": "Cc1ccc(C(=O)N/C(=C/c2cccs2)C(=O)NCC2CCCO2)cc1", "note": "(stereo not given)", "activity change, negative = growth inhibition": -6.29}, {"molecule": "CCC/C(O)=C1\\C(=O)CC(C)(C)CC1=Nc1ccccc1OC", "Potency": "14.6 µM (active)"}, {"molecule": "CCc1c(C)n([O-])c2c([n+]1=O)CCCCC2", "activity change, negative = growth inhibition": 4.34}, {"molecule": "Cc1ccc(CNC(=O)COc2ccc(S(=O)(=O)NC(C)C)cc2)cc1", "activity change, negative = growth inhibition": -10.9}, {"molecule": "CCOC(=O)C1=C(c2ccccc2)O/C(=C(/C(=O)OC)C(F)(F)F)S1", "activity change, negative = growth inhibition": -21.6}, {"molecule": "COc1ccccc1NC(=O)C[n+]1ccccc1", "activity change, negative = growth inhibition": -2.16}, {"molecule": "O=S1(=O)CC(N2CCN(Cc3ccccc3F)CC2)CN1Cc1cn(Cc2cccc(C(F)(F)F)c2)nn1", "note": "(stereo not given)", "Potency": "16.4 µM (active)"}, {"molecule": "O=C(Nc1c2c(nn1-c1cccc(Cl)c1)CS(=O)(=O)C2)c1cccs1", "activity change, negative = growth inhibition": 13.2}]}]}
